Records with an inconclusive call do not appear. Unmarked numbers belong to inactive results. Calls come from the whole dose curve; as a rule, active = well fitted inhibition curve with a large enough effect in the signal ratio in the repeat runs (not every such curve was filed as active); inconclusive = weak or mixed curves, or effect the other way; inactive = no such curve, though single readings can be large or run the other way; the % refers to the signal ratio.
% is set by controls: 0 for no effect and ±100 for the full control effect.

Sequence of Bile acid receptor (Homo sapiens) (Q96RI1 whole entry, looked up): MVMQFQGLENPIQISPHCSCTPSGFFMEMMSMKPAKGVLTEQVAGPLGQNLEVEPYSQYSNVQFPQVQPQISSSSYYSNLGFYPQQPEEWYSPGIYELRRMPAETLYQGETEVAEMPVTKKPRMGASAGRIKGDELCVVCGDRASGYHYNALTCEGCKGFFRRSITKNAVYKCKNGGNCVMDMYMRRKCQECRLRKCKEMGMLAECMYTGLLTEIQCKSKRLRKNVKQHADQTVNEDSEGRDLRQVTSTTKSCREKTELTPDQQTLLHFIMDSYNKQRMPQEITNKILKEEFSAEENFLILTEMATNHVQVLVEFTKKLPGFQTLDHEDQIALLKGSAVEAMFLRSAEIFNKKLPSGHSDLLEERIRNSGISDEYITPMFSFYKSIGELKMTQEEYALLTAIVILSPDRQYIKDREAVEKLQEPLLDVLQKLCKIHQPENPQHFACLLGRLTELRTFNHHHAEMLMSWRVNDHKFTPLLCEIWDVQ

In the assay the target is Bile acid receptor (Homo sapiens) (UniProt Q96RI1). The assay can be described thus: qHTS assay to identify small molecule antagonists of the farnesoid-X-receptor (FXR) signaling pathway (AID 743217). The conditions noted are these: HEK293T FXR-UAS-bla, beta-lactamase ratio, CDCA-stimulated, 16 h; series mostly up to 62.6 µM; activity change, negative = inhibition: at the top concentration. From the text:
U.S. Tox21 Program National Center for Advancing Translational Sciences [NCATS] NIH Chemical Genomics Center [NCGC] U.S. Environmental Protection Agency [EPA] National Institutes of Environmental Health Sciences [NIEHS] National Toxicology Program [NTP] U.S. Food and Drug Administration [FDA] Tox21 Assay Overview: The farnesoid-X-receptor (FXR), a nuclear hormone receptor, is highly expressed in liver, intestine, kidney and adrenal cortex. Natural ligands of FXR are the bile acids (Cholic acid, Chenodeoxy cholic acid etc). FXR is an important regulator of diverse metabolic pathways, including the bile acid homeostasis, lipid and glucose metabolisms. FXR regulates the expression of target genes by binding either as a monomer or as a heterodimer with the retinoid X receptor (RXR). Numerous studies have reported that FXR exerts protective function during cholestasis, diabetes, liver regeneration, and cancer. To identify compounds that inhibit FXR signaling, GeneBLAzer FXR-UAS-bla HEK 293T cell line (Invitrogen, Carlsbad, CA) containing a beta-lactamase reporter gene under the control of a UAS response element was used to screen the Tox21 10K compound library.
Tox21 Assay Protocol Summary: FXR-bla cells were dispensed at 5000 cells/5uL/well in 1536-well black wall/clear bottom plates using a Multidrop Combi (Thermo Fisher Scientific, Waltham, MA) dispenser. After the assay plates were incubated at 37C and 5% CO2 for 5 h, 23 nL of compounds dissolved in DMSO, positive controls or DMSO only was transferred to the assay plate by a Pintool station (Kalypsys, San Diego, CA), followed by addition of 1 uL Chenodeoxycholic acid (50 uM, final concentration in the wells). The assay plates were incubated at 37C for 16 h. After 1 uL of LiveBLAzerTM B/G FRET substrate was added using a Bioraptr Flying Reagent Dispenser (FRD) workstation (Beckman Coulter, Indianapolis, IN), the plates were incubated at room temperature for 2 h, and fluorescence intensity was measured by an Envision plate reader (PerkinElmer, Shelton, CT).
Background: Quantitative high-throughput screening tests each substance at several concentrations.
Turning to `Nc1ccccc1Cl`, the “activity change, negative = inhibition” value is 3.99%.
On to `O=C1OC(=O)C2C1C1(Cl)C(Cl)=C(Cl)C2(Cl)C1(Cl)Cl` (stereo not given), for which the “activity change, negative = inhibition” value was 1.75% [at 81.1 µM].
In the case of `O=P(O)(Oc1ccccc1)Oc1ccccc1`, the “activity change, negative = inhibition” value was 3.62%.
The result for `Cc1nnc2n1-c1sc(CCC(=O)N3CCOCC3)cc1C(c1ccccc1Cl)=NC2` reads 2.42%; that for `CCS(=O)(=O)C(C)(C)S(=O)(=O)CC`, -5.34%; that for `Fc1ccc(C2(Cn3cncn3)OC2c2ccccc2Cl)cc1` (stereo not given), -5.62%.
Regarding `CSc1ccc(C(=O)C(C)(C)N2CCOCC2)cc1`, the “activity change, negative = inhibition” value was -9.76%.
In the case of `CN/C(=N\[N+](=O)[O-])NCC1CCOC1` (stereo not given), the “activity change, negative = inhibition” value was -0.548%.
The result for `CC(C)[N+](=O)[O-]` reads -0.297%; that for `CCOC(=O)/C=C(C)/C=C/C[C@@H](C)CCCC(C)C`, -0.672%.
`C(CCOCC1CO1)COCC1CO1` (stereo not given): the “activity change, negative = inhibition” value is 5.35%.
`CNC(=O)N(C)c1nc2ccccc2s1`: the “activity change, negative = inhibition” value is 3.38%.
The result for `ClC(Br)Br` reads -0.0668%; that for `O=S(=O)(O)C(F)(F)C(F)(F)C(F)(F)C(F)(F)C(F)(F)C(F)(F)F`, 3.19%.
The result for `NC1=NC(=O)C(c2ccccc2)O1` (stereo not given) reads 1.25%.
The result for `Cc1ncc(CNC(=O)N(CCCl)N=O)c(N)n1` reads 2.42%; that for `O=NN1CCN(N=O)CC1`, 5.94%; that for `COc1cc(OC)nc(NC(=O)NS(=O)(=O)c2ncccc2OCC(F)(F)F)n1`, -0.615%.
On to `CN(C)CCc1ccc(O)cc1`, for which the “activity change, negative = inhibition” value was -1.15%.
Consider `O=C(CCN1CC1)OCC(CO)(COC(=O)CCN1CC1)COC(=O)CCN1CC1`, for which the “activity change, negative = inhibition” value is 3.53%.
The result for `CC(=O)CCc1ccc2c(c1)OCO2` reads -0.886%; that for `CNC(=O)Oc1ccccc1C1OCCO1`, 4.46%; that for `CC(=O)[C@H]1CC[C@H]2[C@@H]3CC[C@H]4C[C@H](O)CC[C@]4(C)[C@H]3C(=O)C[C@]12C`, 1.36%.
The result for `CCCCc1ccc(O)cc1` reads 7.16%; that for `N#CCBr`, 8.27% [at 81.1 µM].
The result for `Nc1n[nH]c(N)n1` reads -1.56% [at 81.1 µM]; that for `CCC#N`, -4.88% [at 81.1 µM].
`CCOP(=S)(OCC)Oc1ncn(-c2ccccc2)n1`: the “activity change, negative = inhibition” value was 1.08%.
As for `c1ccc(N2CCNCC2)cc1`, the “activity change, negative = inhibition” value is -1.27%.
As for `CC(C)NCC(O)c1ccc(N)c(C#N)c1` (stereo not given), the “activity change, negative = inhibition” value is 16.3%.
The result for `C=C(C)[C@@H]1CC=C(C=O)CC1` reads 1.9%; that for `CCOP(=O)(OCC)OP(=O)(OCC)OCC`, -2.09%.
On to `CC(=O)C(Cl)Cl`, for which the “activity change, negative = inhibition” value is 5.5% [at 81.1 µM].
`COC(=O)C1=CCCN(C)C1`: the “activity change, negative = inhibition” value was 3.38%.
For the molecule `COP(=S)(OC)Oc1ccc(S(N)(=O)=O)cc1`, the “activity change, negative = inhibition” value was -7.85%.
Take `O=C1OC(CCN2CCCCC2)OC1(c1ccccc1)c1ccccc1` (stereo not given): the “activity change, negative = inhibition” value was -7.61%.
The result for `N#CCCC#N` reads 1.05%.
The result for `Cc1cnc[nH]1` reads 0.263%; that for `CCCCCCI`, -9.05%.
With `N#CC(Cl)(Cl)Cl`, the “activity change, negative = inhibition” value was -3.78%.

The record behind these values is PubChem BioAssay (Tox21).
